Results reported in ChEMBL document CHEMBL1157539, “Thousands of chemical starting points for antimalarial lead identification” (Nature, 2010).
Values joined by “and” are separate entries in the source; they are usually repeats but may differ in a detail not shown here. Equal entries are not always repeated.

Legend:
Type in all cases: functional
Plasmodium falciparum [1] = assay: GSK_TCMDC: Inhibition of Plasmodium falciparum 3D7 in whole red blood cells, using parasite LDH activity as an index of growth. Test compounds present at 2uM
Plasmodium falciparum [2] = assay: GSK_TCMDC: Inhibition of Plasmodium falciparum Dd2 in whole red blood cells, using parasite LDH activity as an index of growth. Test compounds present at 2uM
HepG2 = assay: GSK_TCMDC: Percent inhibition of human HepG2 cell line. Test compounds present at 10uM.

SMILES | Inhibition (Plasmodium falciparum [1]) | Inhibition (Plasmodium falciparum [2]) | Inhibition (HepG2)
O=C(/C=C/c1cc(C(F)(F)F)ccc1F)NC1CCC(CN2CCC(c3c[nH]c4ccccc34)CC2)CC1 (stereo not given) | 100% | 66% | 5%
O=C(Nc1ccccc1Cl)NC1CCC(CN2CCC(c3c[nH]c4ccccc34)CC2)CC1 (stereo not given) | 100% and 98% | 34% and 31% | 32% and 37%
CCCc1c(C(=O)NC2CCC(CN3CCC(c4c[nH]c5ccccc45)CC3)CC2)cnn1-c1ccccc1 (stereo not given) | 92% | 7% | 33%
CCOC(=O)c1c(C)n(C2CCCCC2)c2cc(Br)c(O)cc12 | 98% | 71% | 1%
CCN1CC=C(c2c[nH]c3ccccc23)CC1 | 84% | 58% | 27%
C[C@@H]1C[C@@H]([C@H](O)CC2CC(=O)NC(=O)C2)C(=O)[C@@H](C)C1 [CYCLOHEXIMIDE] | 96% | 87% | 46%
O=C(/C=C/c1ccc(Cl)c(Cl)c1)N1CCC2CC(N3CCC(c4c[nH]c5ccccc45)CC3)CCC2C1 (stereo not given) | 100% | 99% | 31%
CN(C)CCc1c[nH]c2ccc(C(=O)Nc3ccc(-c4ccncc4)cc3)cc12.O=C(O)CCC(=O)O | 99% | 46% | 23%
C#CCN1CCC2=C(C1)c1c(O)cc(C(C)C(C)CCc3ccc(F)cc3)cc1OC2(C)C (stereo not given) | 100% | 99% | 10%
COCCNCc1ccc(-c2cccc(CN(C(=O)CCC3CCCC3)C3CCN(Cc4ccccc4)CC3)c2)cc1.O=C(O)C(F)(F)F | 91% | 86% | 50%
CCCc1c(C(=O)NC2CCC(CN3CCC(c4c[nH]c5ccccc45)CC3)CC2)cnn1-c1c(Cl)cc(Cl)cc1Cl (stereo not given) | 100% | 49% | 41%
Cl.OC(CNC1CCCCCCC1)c1ccc(Cl)c(Cl)c1 (stereo not given) | 100% | 99% | 17%
Clc1ccc2nccc(N3CCC(CN4CCC(c5c[nH]c6ccccc56)CC4)CC3)c2c1.O=C(O)C(F)(F)F | 100% | 81% | 46%
CSc1nccc(-c2ccc(S(=O)(=O)NC3CCC(CN4CCC(c5c[nH]c6ccccc56)CC4)CC3)s2)n1 (stereo not given) | 100% | 33% and 67% | 61% and 36%
OC(CNC12CC3CC(CC(C3)C1)C2)c1cccc(C(F)(F)F)c1 (stereo not given) | 97% | 98% | 16%
CC(Cc1ccc(OCc2ccccc2)cc1)NCC(O)c1cccc(Cl)c1 (stereo not given) | 99% | 99% | 50%
Cc1cc(O)cc2c(C3CCN(CC4CCN(C(=O)/C=C/c5ccc(Cl)c(Cl)c5)CC4)CC3)c[nH]c12 | 100% | 100% | 33%
CC[C@H]1CN2CC[C@H]1C[C@H]2[C@@H](O)c1cc(OCCCN(C)C)nc2ccc(OC)cc12 | 99% | 8% | 0%
Cc1cc(C)c(CC(C)NCC(O)c2cccc(C(F)(F)F)c2)c(C)c1.Cl (stereo not given) | 100% | 99% | 0%
Cc1cc2ccc(CNCCc3ccccc3Br)cc2nc1N.Cl | 100% | 48% | 0%

SMILES | Inhibition (Plasmodium falciparum [1]) | Inhibition (Plasmodium falciparum [2]) | Inhibition (HepG2)
O=C(/C=C/c1ccc(C(F)(F)F)cc1)NC1CCC(CN2CCC(c3c[nH]c4ccccc34)CC2)CC1 (stereo not given) | 100% and 98% | 100% and 97% | 73% and 42%
O=C(/C=C/c1ccc(Cl)c(Cl)c1)N(Cc1ccccc1)C1CCC(CN2CCC(c3c[nH]c4ccccc34)CC2)CC1 (stereo not given) | 100% | 59% | 37%
O=C(/C=C/c1cccs1)NC1CCC(CN2CCC(c3c[nH]c4ccccc34)CC2)CC1 (stereo not given) | 82% | 29% | 33%
Cc1ccc(CC(C)NCC(O)c2cccc(C#N)c2)cc1 (stereo not given) | 94% | 86% | 2%
O=C(C=Cc1ccc(F)c(Br)c1)NC1CCC(CN2CCC(c3c[nH]c4ccccc34)CC2)CC1 (stereo not given) | 100% | 67% and 50% | 28% and 39%
CCCCCCC(C)c1cc(O)c2c(c1)OC(C)(C)c1ccncc1-2.Cl (stereo not given) | 100% | 61% | 0%
CCOC(=O)c1c(C)n(C2CCCCCC2)c2cc(Br)c(O)cc12 | 87% | 45% | 0%
Cc1[nH]c2cc(Cl)ccc2c1C1=CCN(CCCCC2(C)C(=O)Nc3c(F)cccc32)CC1 (stereo not given) | 90% | 74% | 14%
Cc1cccc(C(=O)Nc2ccnc(N(C)C3CCN(Cc4cccc(O)c4)CC3)c2)c1.O=C(O)C(F)(F)F | 89% | 62% | 5%
CC(C)CNCc1ccc(-c2ccc(CN(C(=O)NC3CCCCC3)C3CCN(Cc4ccccc4)CC3)cc2)cc1.O=C(O)C(F)(F)F | 100% | 88% | 39%
COC(=O)c1ccc(C[C@@H](C)NC[C@H](O)c2cccc(C(F)(F)F)c2)cc1.Cl | 97% | 93% | 1%
CC[C@H]1CN2CC[C@@H]1C[C@H]2[C@H](O)c1cc(N2CCC(C(N)=O)CC2)nc2ccc(OC)cc12 | 99% | 9% | 17%
CCCCCCC(CC)c1cc(O)c2c(c1)OC(C)(C)c1ccncc1-2.Cl (stereo not given) | 94% | 52% | 0%
CC[C@H]1CN2CC[C@@H]1C[C@H]2[C@H](O)c1cc(N2CCC(O)(c3ccc(Cl)cc3)CC2)nc2ccc(OC)cc12 | 100% | 98% | 21%
O=c1n[n+](C2CCCCC2)[n-]o1 | 91% | 82% | 0%
CN1CC=C(c2c[nH]c3ccc(OC(=O)c4ccccc4)cc23)C1 | 96% | 97% | 12%
O=[N+]([O-])c1ccc(Oc2c(Cl)cc(S(=O)(=O)NC3CCC(CN4CCC(c5c[nH]c6ccccc56)CC4)CC3)cc2Cl)c(Cl)c1 (stereo not given) | 100% | 64% | 30%
COc1ccc(OC)c(C(O)C(C)NCc2cc(Cl)ccc2O)c1.Cl (stereo not given) | 97% | 99% | 11%
S=C(NCCc1ccc(Cl)cc1)NC1CCC(CN2CCC(c3c[nH]c4ccccc34)CC2)CC1 (stereo not given) | 100% | 84% and 34% | 42% and 37%
Oc1cccc(C2CCCN(Cc3cccc4cc[nH]c34)C2)c1 (stereo not given) | 100% | 82% | 16%

SMILES | Inhibition (Plasmodium falciparum [1]) | Inhibition (Plasmodium falciparum [2]) | Inhibition (HepG2)
Cc1[nH]c2cc(F)ccc2c1C1=CCN(CCCCC2(C)C(=O)Nc3ccccc32)CC1 (stereo not given) | 93% | 90% | 13%
Cc1[nH]c2ccccc2c1C1=CCN(CCCCCNC(=O)/C=C/c2ccc(Cl)c(Cl)c2)CC1 | 97% | 89% | 28%
CC[C@H]1CN2CCc3cc(OC)c(OC)cc3[C@@H]2C[C@@H]1C[C@H]1NCCc2c1cc(OC)c(OC)c2Br | 99% | 97% | 45%
O=C(CCC(=O)c1ccc2c3c(cccc13)CC2)NC1CCC(CN2CCC(c3c[nH]c4ccccc34)CC2)CC1 (stereo not given) | 96% | 13% | 34%
COC(=O)c1ccc(CC(C)NCC(O)c2cccc(C(F)(F)F)c2)cc1C (stereo not given) | 93% | 74% | 6%
CCOc1ccc(CN(CCc2ccc3c(c2)OCO3)Cc2cc(OC)ccc2O)cc1.O=C(O)C(=O)O | 96% | 88% | 3%
O=C(/C=C/c1ccc(F)c(C(F)(F)F)c1)N1CCC(CN2CCC(c3c[nH]c4ccccc34)CC2)CC1 | 98% | 1% | 23%
C/C=C1\CN2CC[C@H]1C[C@H]2[C@H](O)c1ccnc2ccc(O)cc12 | 98% | 0% | 0%
CCCCCC(C)C(C)c1cc(O)c2c(c1)OC(C)(C)c1cnccc1-2.Cl (stereo not given) | 94% | 74% | 7%
CCCCCc1cc(O)c2c(c1)OC(C)(C)CC2C1=CCN(Cc2ccccc2)CC1 (stereo not given) | 99% | 79% | 15%
Cc1[nH]c2ccccc2c1C1=CCN(CCN2CCCc3c(Br)cccc3C2=O)CC1 | 95% | 90% | 10%
CCC1(C)CC(CCNCc2ccccc2O)(c2ccc(F)cc2)CCO1 (stereo not given) | 98% | 32% | 20%
COc1ccc(C2CNCc3c2cc(OC)c(OC)c3Cl)cc1.Cl (stereo not given) | 98% | 3% | 42%
COC(=O)c1sccc1NC(=S)NC1CCC(CN2CCC(c3c[nH]c4ccccc34)CC2)CC1 (stereo not given) | 97% and 100% | 49% and 54% | 34% and 25%
O=C(/C=C/c1ccc(Cl)c(Cl)c1)N1CCC(CN2CCC(c3c[nH]c4ccc(NS(=O)(=O)c5cccs5)cc34)CC2)CC1 | 100% | 100% | 17%
Cc1[nH]c2ccccc2c1C1=CCN(CCN2CCOc3c(Br)cccc3C2=O)CC1 | 97% | 76% | 15%
CN1CC=C(c2c[nH]c3ccc(OCc4ccccc4)cc23)CC1 | 95% | 97% | 0%
CCCCCCC(C)(C)c1cc(O)c2c(c1)OC(C)(C)c1ccncc1-2.Cl | 95% | 99% | 4%
CC(Cc1ccc(C(C)(C)C)cc1)NCC(O)c1ccccc1.Cl (stereo not given) | 94% | 89% | 5%
Cc1cc(C2CCCCN2C)ccc1-c1ccc(C(=O)N2CCc3cc4c(cc32)C2(CCN(C)CC2)CO4)cc1.Cl (stereo not given) | 95% | 94% | 37%
